Assay [1] can be described thus: Cell Viability - BJ (AID 421).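 Also: potency is read from the fitted curve at half-maximal effect; cells exposed to compound for 40 hours at 37 °C before readout.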 Conditions: BJ fibroblast viability, qHTS. The method in brief:
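Cytotoxicity as drop in intracellular ATP (CellTiter-Glo, 20 min RT) after 40 hr compound exposure of BJ fibroblasts at 37 °C. Titrations scaled between DMSO and 100 uM tamoxifen, Hill-fitted for AC50.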

A short description of assay [2]: Cellular Toxicity (caspase-3) N2a (AID 665; active = well fitted curve in the direction sought with a large enough effect; an effect the other way counts as inactive or inconclusive;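 also: compound exposure lasted 16 h at 37 °C before readout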). To be noted: N2a cells, luminescence, normalized: DMSO 0%, 10 µM staurosporine 100%; at 92.2 µM (top of the series). The method in brief: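 Mouse N2a neuroblastoma cells, 1500 per well, treated 16 h at 37 °C in complete medium; caspase-3/7 activity by Caspase-Glo luminescence after 1 h. Normalized to DMSO and 10 uM staurosporine; AC50 from Hill fits.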

A short description of assay [3]: Cell Viability - LYMP1-003 - Assay at 40 hr (AID 964; active = well fitted curve in the direction sought with a large enough effect; an effect the other way counts as inactive or inconclusive; also: % is scaled to controls: 0 for no effect and ±100 for the full control effect; nearly all actives have a fitted effect of over 60% in size). Conditions: LYMP1-003 lymphoblastoid viability; series mostly up to 92.2 µM. The method in brief: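 LYMP1-003 human lymphoblastoid cells, 2500/well, preincubated 5 h at 37 C, then treated with compound for 40 h at 37 C. Intracellular ATP read by CellTiter-Glo luminescence after 30 min at room temperature; AC50 from Hill-equation fits.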

Assay [4] addresses Bile acid receptor (Homo sapiens) (UniProt Q96RI1). In words: qHTS assay for small molecule antagonists of farnesoid X receptor signaling (AID 588526). Also: % is scaled to controls: 0 for no effect and ±100 for the full control effect. To be noted: HEK293T FXR-UAS-bla, beta-lactamase ratio, antagonist mode; series mostly up to 76.7 µM. The method, boiled down:
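Concentration-response titrations were fitted to the Hill equation for half-maximal inhibition and maximal response, with data normalised to 50 uM chenodeoxycholic acid and DMSO control wells. Cells: FXR-UAS-bla HEK293T, dialyzed FBS.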

Assay [5] shares this target. Briefly: qHTS assay for small molecule agonists of farnesoid X receptor signaling (AID 588527).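 Also: 0% = vehicle basal and 100% = reference agonist.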 Conditions: HEK293T FXR-UAS-bla, beta-lactamase ratio, 16 h; stronger effect = higher value. The method in brief:
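Agonist-mode beta-lactamase reporter in GeneBLAzer FXR-UAS-bla HEK293T cells, titration up to 92 uM, 16 h exposure at 37 C, CCF4 fluorescence. Response scaled to DMSO (0%) and 100 uM chenodeoxycholic acid (100%), then Hill-fitted for EC50 and efficacy.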
A general note: Quantitative high-throughput screening tests each substance at several concentrations.

Assay [6] deals with Vitamin D3 receptor (Homo sapiens) (UniProt P11473). In words: qHTS assay for small molecule antagonists of vitamin D receptor signaling (AID 588541).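 Also: receptor activated by calcitriol during compound treatment; % is scaled to controls: 0 for no effect and ±100 for the full control effect.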 Conditions: HEK293T VDR-UAS-bla, beta-lactamase ratio, antagonist mode; series mostly up to 76.7 µM. The method in brief:
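VDR-UAS-bla HEK293T cells (2000/well, 2% charcoal-stripped FBS) were treated with titrated compounds plus 1-alpha,25-dihydroxyvitamin D3 (50 nM or 3 nM final) for 16 h at 37 C. CCF4 beta-lactamase fluorescence was read; Hill fits gave IC50.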

The target is the same in assay [7]. In words: qHTS assay for small molecule agonists of vitamin D receptor signaling (AID 588543).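 Also: 0% = DMSO basal and 100% = reference agonist control.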 To be noted: HEK293T VDR-UAS-bla, beta-lactamase ratio, 16 h; series mostly up to 76.8 µM. The method, boiled down:
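β-lactamase reporter, VDR-UAS-bla HEK293T, agonist mode. Cells plated 5 h at 37 °C, compound titration 16 h at 37 °C, CCF4 dye 2 h RT, ratio 460/530 nm. Hill fit → EC50, efficacy vs 50 nM 1α,25-(OH)2D3.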

Assay [8] deals with Retinoic acid receptor RXR-alpha (Homo sapiens) (UniProt P19793). Briefly: qHTS assay for small molecule antagonists of retinoid X receptor alpha signaling (AID 588546; active = well fitted inhibition curve with a large enough effect in the signal ratio, with a control signal flat, not every such curve was filed as active; the % refers to the signal ratio; also: % is scaled to controls: 0 for no effect and ±100 for the full control effect). To be noted: HEK293T RXRa-UAS-bla, beta-lactamase ratio, antagonist mode. The method, boiled down: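 Beta-lactamase reporter inhibition, read as CCF4 fluorescence ratio (ex 405, em 460/530 nm) after 2 h at RT. HEK293T UAS-bla cells, 2500/well, were stimulated with 9-cis-RA at 500 or 100 nM final alongside test compound for 18 h at 37 C.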

A short description of assay [9]: qHTS assay for small molecule agonists of the antioxidant response element (ARE) signaling pathway (AID 651741; active = well fitted activation curve with a large enough effect in the signal ratio; the % refers to the signal ratio; also: % of control where 0% means no effect). To be noted: HepG2 ARE-bla reporter, beta-lactamase FRET ratio, 16 h; series mostly up to 96 µM. The method in brief:
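Compounds in DMSO are pinned onto HepG2 ARE-bla cells (2,000/well) that were preincubated 5 h; plates stay 16 h at 37 C, then beta-lactamase activity is detected with LiveBLAzer B/G substrate by fluorescence.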

A short description of assay [10]: qHTS assay for small molecule activators of the nuclear factor-kappa B (NF-kB) signaling pathway (AID 651749; active = well fitted activation curve with a large enough effect in the signal ratio; the % refers to the signal ratio; also: % of control where 0% means no effect). To be noted: NF-kB-bla ME-180 cells, beta-lactamase FRET ratio, 16 h; activation: stronger effect = higher value. The method in brief: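 Screening used 2,000 ME-180 reporter cells per well exposed to pinned compound (23 nL) or DMSO; after 16 hr at 37C, beta-lactamase expression under NF-kB control was assessed through FRET.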

A short description of assay [11]: qHTS assay for small molecule activators of the human pregnane X receptor (PXR) signaling pathway (AID 720659; call rule not given here; also: 0% is about no effect). To be noted: DPX-2 HepG2 CYP3A4-luciferase, 24 h; series mostly up to 92.3 µM.
The nature of assay [12]: Cell Viability - SH-SY5Y (AID 544; active = well fitted curve in the direction sought with a large enough effect; an effect the other way counts as inactive or inconclusive;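 also: cells exposed to compound for 40 hours; 0% = DMSO alone and -100% = 100 µM tamoxifen; nearly all actives have a fitted effect of over 55% in size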). To be noted: SH-SY5Y neuroblastoma cell viability; viability change, negative = cytotoxic: at 92.2 µM (top of the series). The method in brief:
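SH-SY5Y human neuroblastoma cells (1500/well) incubated 5 h, then compound-treated 40 h at 37 °C in complete medium. Viability read as intracellular ATP by CellTiter-Glo luminescence after 20 min; AC50 from Hill-equation fits of qHTS concentration-response.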

Assay [13] is described as follows: Cell Viability - LYMP2-017 (AID 972; active = well fitted curve in the direction sought with a large enough effect; an effect the other way counts as inactive or inconclusive; also: % is scaled to controls: 0 for no effect and ±100 for the full control effect; nearly all actives have a fitted effect of over 55% in size). To be noted: LYMP2-017 lymphoblastoid cell viability; series mostly up to 92.2 µM. The method, boiled down: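 LYMP2-017 human lymphoblastoid cells (2500/well) settled 5 hr at 37 C, then exposed to compound 24 hr at 37 C in complete medium. Viability taken as intracellular ATP by CellTiter-Glo luminescence after 30 min at RT; AC50 from Hill fits.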

A short description of assay [14]: qHTS Assay for Identification of Small Molecule Inducers of Hypoxia Response (AID 2120; active = well fitted curve in the direction sought with a large enough effect in the signal ratio, with a control signal flat, not every such curve was filed as active; the % refers to the signal ratio; also: 0% is about no effect). Conditions: hypoxia response reporter cells, beta-lactamase ratio readout; series mostly up to 104 µM. The method in brief: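 HRE-bla ME-180 cells in Opti-MEM with 0.5% dialyzed FBS, pre-plated 4-5 h, then compound titration for 17 h at 37 degrees Celsius. CCF4 loaded 2.5 h at room temperature; 460/530 nm ratio gave %Activity and AC50 for induction.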

Assay [15] can be described thus: qHTS assay for small molecule disruptors of the mitochondrial membrane potential - 5 hr assay (AID 651755). Also: % is scaled to controls: 0 for no effect and ±100 for the full control effect; nearly all actives have a fitted effect of over 40% in size. Conditions: JC-1-type ratio dye; series mostly up to 92.2 µM. The method in brief:
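HepG2 cells, attached overnight at 37C, were exposed to compound or DMSO for 5 hr at 37C, 5% CO2. Mito-MPS dye was then added for 30 min, and fluorescence read at 490/535 nm (monomers) and 540/590 nm (aggregates).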

Assay [16] in a line: qHTS assay for small molecule agonists of the antioxidant response element (ARE) signaling pathway measured by Nrf2-dependant transcriptional activity - cell viability counter screen (AID 720653; active = well fitted curve in the direction sought with a large enough effect in the repeat runs; an effect the other way counts as inactive or inconclusive; also: % is scaled to controls: 0 for no effect and ±100 for the full control effect). To be noted: ARE-bla HepG2 viability, CellTiter-Glo ATP luminescence, 16 h; stronger effect = lower value. The method, boiled down: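 ARE-bla HepG2 cells (2,000/well) rested 5 hrs at 37C/5% CO2, then exposed to compounds in DMSO for 16 hrs. Viability was read in the same wells as intracellular ATP by luminescence, 30 min at room temperature after reagent addition.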

The nature of assay [17]: qHTS assay for small molecule antagonists of peroxisome proliferator-activated receptor delta signaling (AID 588535).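 Also: cells co-treated with a PPAR-delta agonist as stimulator during compound exposure.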 To be noted: HEK293T PPARd-UAS-bla, beta-lactamase FRET ratio, 18 h; 460 nm channel. The method, boiled down:
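Reporter: UAS-bla under PPAR-delta response element, HEK293T host. Medium: 2% charcoal/dextran FBS. Dosing: titration, 18 hrs, 37 C. Detection: CCF4, 2 hrs RT, 405 ex/460 and 530 em.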

Assay [18] in a line: Cell Viability - LYMP2-009 (AID 968; active = well fitted curve in the direction sought with a large enough effect; an effect the other way counts as inactive or inconclusive;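 also: 0% = DMSO alone and the full-kill end = tetraoctylammonium bromide at 92 µM; nearly all actives have a fitted effect of over 55% in size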). Conditions: LYMP2-009 lymphoblastoid cell viability; series mostly up to 92.2 µM.
For assay [19], the target named is Thyroid hormone receptor beta (Homo sapiens) (UniProt P10828). Briefly: qHTS assay for small molecule agonists of thyroid hormone receptor beta signaling (AID 588545).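 Also: 0% = DMSO only and 100% = 10 nM T3.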 To be noted: TR-UAS-bla GripTite HEK 293, beta-lactamase ratio, agonist mode, 18 h, percent of T3 response, DMSO as zero; series mostly up to 76.7 µM. The method, boiled down: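 Beta-lactamase reporter activity under TR response element control is measured in HEK 293 cells after 18 hrs compound exposure. Signal is ratiometric CCF4 fluorescence, 460/530 nm.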

The structures appear in SMILES notation. “And” between values parts separate entries of the source, which are not always exact repeats. Identical values can stand only once. Inconclusive results are not listed. The source made the active and inactive calls. Unless noted, calls follow the shape of the full dose curve. Where only a bound is given, the exact number is not on record here.

Chain of Retinoic acid receptor RXR-alpha (Homo sapiens) (P19793 whole entry, looked up): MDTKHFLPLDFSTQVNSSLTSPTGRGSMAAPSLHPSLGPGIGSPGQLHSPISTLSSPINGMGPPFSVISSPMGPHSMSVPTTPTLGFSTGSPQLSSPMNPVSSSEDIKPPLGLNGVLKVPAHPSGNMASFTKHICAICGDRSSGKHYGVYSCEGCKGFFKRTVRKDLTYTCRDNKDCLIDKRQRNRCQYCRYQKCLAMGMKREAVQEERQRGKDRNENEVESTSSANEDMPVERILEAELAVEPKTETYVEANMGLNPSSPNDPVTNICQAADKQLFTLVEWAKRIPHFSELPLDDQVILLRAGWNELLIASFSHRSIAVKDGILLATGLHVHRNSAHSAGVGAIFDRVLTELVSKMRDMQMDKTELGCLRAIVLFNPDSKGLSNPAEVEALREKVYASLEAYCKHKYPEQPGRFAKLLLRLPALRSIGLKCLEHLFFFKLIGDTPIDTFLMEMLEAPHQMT
Chain of Vitamin D3 receptor (Homo sapiens) (P11473 whole entry, looked up): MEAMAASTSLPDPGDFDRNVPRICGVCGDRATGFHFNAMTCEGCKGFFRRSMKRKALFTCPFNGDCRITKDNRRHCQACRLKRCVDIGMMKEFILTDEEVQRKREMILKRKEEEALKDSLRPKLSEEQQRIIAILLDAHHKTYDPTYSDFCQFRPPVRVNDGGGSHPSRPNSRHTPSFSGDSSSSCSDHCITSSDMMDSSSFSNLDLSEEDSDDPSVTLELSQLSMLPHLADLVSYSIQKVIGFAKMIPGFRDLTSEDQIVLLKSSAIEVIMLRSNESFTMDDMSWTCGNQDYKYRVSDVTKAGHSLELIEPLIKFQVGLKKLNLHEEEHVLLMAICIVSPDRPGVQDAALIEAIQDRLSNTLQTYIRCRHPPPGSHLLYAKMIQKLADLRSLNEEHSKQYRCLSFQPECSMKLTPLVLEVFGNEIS
Chain of Bile acid receptor (Homo sapiens) (Q96RI1 whole entry, looked up): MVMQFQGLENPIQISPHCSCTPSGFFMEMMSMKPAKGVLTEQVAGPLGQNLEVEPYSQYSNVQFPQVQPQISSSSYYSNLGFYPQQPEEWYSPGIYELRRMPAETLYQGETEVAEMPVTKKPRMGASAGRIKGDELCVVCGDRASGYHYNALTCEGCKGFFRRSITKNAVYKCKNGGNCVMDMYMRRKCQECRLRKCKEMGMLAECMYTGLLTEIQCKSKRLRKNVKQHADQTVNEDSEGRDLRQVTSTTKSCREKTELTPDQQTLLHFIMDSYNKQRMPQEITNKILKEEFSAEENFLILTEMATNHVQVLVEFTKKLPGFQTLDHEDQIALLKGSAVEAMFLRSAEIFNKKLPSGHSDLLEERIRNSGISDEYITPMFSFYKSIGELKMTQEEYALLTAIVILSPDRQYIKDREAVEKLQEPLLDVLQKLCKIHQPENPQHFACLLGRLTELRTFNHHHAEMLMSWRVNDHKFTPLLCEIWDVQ
Chain of Thyroid hormone receptor beta (Homo sapiens) (P10828 whole entry, looked up): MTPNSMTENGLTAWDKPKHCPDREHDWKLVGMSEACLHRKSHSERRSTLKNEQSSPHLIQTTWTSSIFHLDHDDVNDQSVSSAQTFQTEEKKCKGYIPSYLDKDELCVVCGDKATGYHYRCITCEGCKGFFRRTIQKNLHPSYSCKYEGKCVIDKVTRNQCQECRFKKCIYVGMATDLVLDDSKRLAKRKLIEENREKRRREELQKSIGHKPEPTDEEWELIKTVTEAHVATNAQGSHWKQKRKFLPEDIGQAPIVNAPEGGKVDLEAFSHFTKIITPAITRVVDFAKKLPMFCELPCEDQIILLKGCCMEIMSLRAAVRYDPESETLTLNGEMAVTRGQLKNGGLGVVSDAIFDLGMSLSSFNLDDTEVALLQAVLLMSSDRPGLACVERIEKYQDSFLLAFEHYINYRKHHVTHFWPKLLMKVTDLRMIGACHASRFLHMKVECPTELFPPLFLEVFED

Consider `CCN(CC)c1ccccc1`, for which the Potency in [1] was > 92 µM (inactive). For the same compound, the caspase-3 activation in assay [2] is -1.42% (inactive). Also, the Potency result in [3] and in [9] was “inactive” throughout. Moreover, the outcome in assay [4], in assay [6], in [7] and in assay [11] was inactive. In addition, the activation in assay [5] is -2.77% (inactive); in assay [10], -0.976% (inactive). For the same compound, the max response in assay [8] was 4.5% (inactive).
As to `C=CCOC(C)=O`, the Potency result in assay [12], in assay [3], in [13], in [9] and in assay [15] was “inactive” each time. Besides, in [2], the caspase-3 activation was -3.6% (inactive). The result in assay [14], in assay [4], in [6], in [7] and in [11] was inactive. The activation in [5] is -1.61% (inactive); in assay [10], -0.256% (inactive). In assay [16], the max response is -12.1% (inactive).
With `Cc1ccccc1N`, the Potency in [1] was > 92 µM (inactive). Moreover, in assay [2], the caspase-3 activation was -5.28% (inactive) and -1.86% (inactive). In addition, the max response in assay [17] was 7.62%; in assay [8], 13.9% (inactive). For the same compound, the Potency result in [9] and in [15] was “inactive” in each case. Besides, the activation in assay [10] was 0.244% (inactive) and -0.381% (inactive). Besides, the call in assay [11] was inactive.
Turning to `C[C@]12CC[C@H]3[C@@H](CCC4=CC(=O)CC[C@@]43C)[C@@H]1CC[C@@H]2O`, the Potency in assay [1] was > 92 µM (inactive). For the same compound, in [2], the caspase-3 activation was 3.16% (inactive). The Potency entry in [3], in [18], in [13] and in assay [15] was “inactive” in each case. Also, the outcome in [7], in assay [19] and in [11] was inactive. In addition, the max response in [16] is -2.92% (inactive).
On to `O=[N+]([O-])c1ccc(Cl)c(Cl)c1`, for which the Potency entry in [12], in assay [18] and in assay [15] was “inactive” each time. The caspase-3 activation in assay [2] was -2.95% (inactive). Further, the result in assay [4], in assay [6], in [7] and in [11] was inactive. In addition, the activation was 1.09% (inactive) in assay [5] and -0.387% (inactive) in assay [10]. Further, the max response in [8] is 7.29% (inactive); in assay [16] it was -14.5% (inactive).

These data come from PubChem BioAssay (NCATS).
